HTR5A inv ag: inverse agonist of human HTR5A in OPRM1-OPRD1 counter-screen | inhibition, % at 9.3 µM | HTR5A cell line, luminescence, inverse agonism | P47898 | hit rate 0.083% among 340,000; in the data active means inhibition mostly above about 23%, no sharp cut-off; inactive means mostly below about 18%;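 further: 0% = cells with DMSO and 100% = no-cell wells with DMSO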
OPRM1-OPRD1 ag: OPRM1-OPRD1 heterodimerization agonism | cells, luminescence | activation, % at 9.3 µM | hit rate 0.3% among 340,000; in the data active means activation above about 18%;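 further: 0% = vehicle-treated cells and 100% = reference agonist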
MOR-DOR inv ag-1: mu-delta opioid heterodimer inverse agonism | hit rate 0.21% among 340,000 | cell-based MOR-DOR heterodimer luminescence | inhibition, % at 9.3 µM | P35372+P41143 | AID 504357; in the data active means inhibition above about 22%, passing the limit was not always enough;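 further: 0% = cells with DMSO and 100% = wells without cells with DMSO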
HTR5A ag ctr: counter-screen for OPRM1-OPRD1 agonists: human HTR5A agonism; HTR5A agonist assay, luminescence, cell-based; activation, % at 9.3 µM; hit rate 0.61% among 340,000; AID 504692; in the data active means activation mostly above about 9.5%, no sharp cut-off; inactive means mostly below about 7.6%;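 further: 0% = cells with vehicle only and 100% = reference agonist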
MOR-DOR inv conf: OPRM1-OPRD1 heterodimer inverse agonism, confirmation; shares compounds with MOR-DOR inv ag-1; cells expressing OPRM1/OPRD1 heterodimer, luminescence; inhibition, % at 9.3 µM; hit rate 20% among 580; AID 504900; in the data active means inhibition above about 32%;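 further: 0% = cells with DMSO and 100% = wells lacking cells with DMSO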
HTR5A inv ctr2: inverse agonist of human HTR5A in OPRM1-OPRD1 counter-screen; shares compounds with MOR-DOR inv ag-1; HTR5A-expressing cells, luminescence, inverse agonism; inhibition, % at 9.3 µM; 580 tested, under 10 active; AID 504914;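 further: 0% = cells with DMSO and 100% = no-cell wells with DMSO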
MOR-DOR inv ag-2: counter-screen for HTR5A inverse agonists: OPRM1-OPRD1 heterodimerization inverse agonism | AID 504912 | shares compounds with HTR5A inv ag | U2OS counter-screen cells, complementation luminescence | inhibition, % at 9.3 µM | 190 tested, under 10 active;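 further: 0% = cells with DMSO and 100% = wells without cells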
HTR5A inv conf: confirmation of human HTR5A inverse agonists | inhibition, % at 9.3 µM | HTR5A-expressing cells, inverse agonism, luminescence | shares compounds with HTR5A inv ag | 190 tested, under 10 active;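 further: 0% = cells with DMSO and 100% = no cells with DMSO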
* = called active by the depositor; i = inactive; . = no result given. This is a sample that favours compounds with a hit; in the whole collection about 1.1% have one here. Unless noted, how the calls were made is not given here.

SMILES	HTR5A inv ag	OPRM1-OPRD1 ag	MOR-DOR inv ag-1	HTR5A ag ctr	MOR-DOR inv ag-2	HTR5A inv conf	others
Cc1cc(=O)n2nc(N3CCC(C(=O)NCCc4ccccc4)CC3)sc2n1	14	-2	11	-1	.	.
COc1cccc(C(=O)NC(=S)Nc2nnn(C)n2)c1	9	-5	28*	1	.	.	MOR-DOR inv conf=-2;HTR5A inv ctr2=15
COCCOC(=O)C1=C(C)OC(N)=C(C#N)C1c1ccc2c(c1)OCO2 (stereo not drawn)	33*	-2	11	-9	-26	-14
CC(C(O)c1cc(=O)c(OCc2ccccc2)co1)[N+](=O)[O-] (stereo not drawn)	-4	-1	8	-3	.	.
COc1ccc(OCCCC(=O)OCC(=O)Nc2nnc(-c3ccccc3)o2)cc1	5	-2	12	-1	.	.
O=C(CSc1nnnn1-c1ccc(F)cc1)Nc1ccccc1F	-9	0	2	2	.	.
O=C(COc1coc(CN2CCc3ccccc3C2)cc1=O)Nc1ccc(F)cc1F	63*	-3	14	-26	-14	9
COCCN(C(=O)CCC(=O)Nc1cccnc1)C(C(=O)NC1CCCCC1)c1ccccc1 (stereo not drawn)	11	-7	36*	-3	.	.	MOR-DOR inv conf=-16;HTR5A inv ctr2=-5
COc1ccc(CC(=O)Nc2nc3ccccc3[nH]2)cc1	-25	-2	11	8	.	.
Nc1n[nH]c(=S)n1/N=C1/C(=O)Nc2ccccc21	3	-1	7	-1	.	.
CC(=O)Nc1ccc(/C=C/c2nc(-c3ccccc3O)n[nH]2)cc1	-7	-3	14	2	.	.
CCc1c(C)sc(NC(=O)C2CC(c3c(F)cccc3Cl)=NO2)c1C#N (stereo not drawn)	33*	2	-12	-9	-47	-8
COc1cc(C2C=C(Nc3ccccc3)C(=O)N2c2ccccc2)ccc1O (stereo not drawn)	14	0	2	-5	.	.
COc1ccc(-c2nnc(NC(=O)CS(=O)(=O)c3ccc(F)cc3)o2)c(OC)c1	9	-3	14	-1	.	.
O=C(O)c1ccccc1C(=O)NNc1ccc(Cl)cc1	-10	-7	39*	0	.	.	MOR-DOR inv conf=9;HTR5A inv ctr2=-10
COc1cccc(/C=C/C(=O)OCC(=O)c2ccc(S(=O)(=O)N3CCCCC3)cc2)c1OC	13	-6	31*	-5	.	.	MOR-DOR inv conf=-32;HTR5A inv ctr2=17
CC(=O)N1CCc2ccccc2C1CC(=O)O (stereo not drawn)	43*	-1	6	2	-13	-14
Cc1cc(C(=O)COC(=O)C2=COCCO2)c(C)n1-c1ccc2c(c1)OCO2	-1	-1	4	-4	.	.
O=C(CN1CCN(S(=O)(=O)c2ccc(F)cc2)CC1)NC1CCCC1	35*	-1	7	0	-17	6
CCC(OC(=O)CN1C(=O)C(=O)c2ccccc21)C(=O)Nc1ccccc1OC (stereo not drawn)	23*	-6	49*	-8	.	.	MOR-DOR inv conf=3;HTR5A inv ctr2=-7
Cc1cc(C(=O)CN2C(=O)C(=O)N(CCC3=CCCCC3)C2=O)c(C)n1C	37*	-3	14	-15	-413	-58
COCC(C)OC(=O)c1c(N)n(CC(C)C)c2nc3ccccc3nc12 (stereo not drawn)	3	-11	59*	8	.	.	MOR-DOR inv conf=37*;HTR5A inv ctr2=12
COc1ccc(NC(=O)CSc2nncn2N)c(OC)c1	-17	-1	4	1	.	.
CCOC(=O)CCNC(=O)N1CCCC(Cc2ccccc2)(C(=O)OCC)C1 (stereo not drawn)	24*	-1	4	-8	0	13
COC(=O)C1NN=C(C(=O)c2ccc(Cl)cc2)C1c1ccc(OC)cc1 (stereo not drawn)	24	-8	47*	-9	.	.	MOR-DOR inv conf=16;HTR5A inv ctr2=2
SMILES	HTR5A inv ag	OPRM1-OPRD1 ag	MOR-DOR inv ag-1	HTR5A ag ctr	MOR-DOR inv ag-2	HTR5A inv conf	others
Cc1ccc(N=C2NC(=O)CS2)cc1	9	-1	7	10	.	.
Cc1ccc(NC(=O)CNC(=O)COc2ccccc2)nc1	49*	-3	13	-20	i	-5
CC(=O)c1cccc(S(=O)(=O)NC(C)C2CC3CCC2C3)c1 (stereo not drawn)	-15	1	-10	-1	.	.
O=C1/C(=C\c2ccc(O)c(O)c2)SC(=S)N1Cc1ccccc1	30*	0	1	-8	-9	27
CCCN(CC(=O)Nc1ccc(F)c(F)c1F)C(=O)c1cc(S(=O)(=O)N(C)C)ccc1N1CCCC1	11	-5	19	-2	.	.
Cc1ccc(N/N=C/c2c(O)cc(C)oc2=O)cc1	2	-9	46*	-1	.	.	MOR-DOR inv conf=44*;HTR5A inv ctr2=-6
CCC1CN(C(=O)N2CCC(C(=O)NCCc3ccccc3)CC2)c2ccccc2O1 (stereo not drawn)	10	-1	7	-3	.	.
OCCc1ccc(O)cc1	-37	-3	18	10	.	.
COc1ccc(-n2c(Cc3cccn3C)nnc2SCC(=O)NC2CCCCC2)cc1	33*	-3	14	-12	-8	0
CCCNCC1C(Oc2ccc(Cl)cc2Cl)C(=O)N1c1cccc(C)c1C (stereo not drawn)	-12	12	-63	4	.	.
COc1ccc(S(=O)(=O)/N=C2/C=CC(=O)C(C)=C2C)cc1	-33	10	-44	12	.	.
CC1(C)CC(=O)C2=C(C1)Nc1ccccc1NC2c1cc(Cl)ccc1O (stereo not drawn)	-5	-8	42*	2	.	.	MOR-DOR inv conf=-428;HTR5A inv ctr2=-12
CCOC(=O)C1(CCCc2ccccc2)CCN(Cc2nccn2CC)CC1	1	2	-17	9	.	.
CCOc1ccccc1N(C)C(=O)c1nn(-c2ccc(OC)cc2OC)c(=O)c2ccccc12	-3	0	0	1	.	.
C=C1C(=O)OC2C1CCC(C)C1C=CC(=O)C12C (stereo not drawn)	7	1	-6	-2	.	.
CCN1C(=O)C(O)(C2COC(C)(C)CC2=O)c2cc(Br)ccc21 (stereo not drawn)	-2	-9	56*	1	.	.	MOR-DOR inv conf=-16;HTR5A inv ctr2=3
C=CCOc1cccc(C(=O)/C=C2/C(=O)Nc3ccccc32)c1	-15	-2	11	4	.	.
CC(=O)Nc1ccccc1C(=O)C(=O)O	7	-7	37*	-3	.	.	MOR-DOR inv conf=-6;HTR5A inv ctr2=-4
Cc1oc(-c2ccc(Cl)cc2)nc1CN1CCC(C(=O)N2CCc3ccccc3C2)CC1	1	2	-12	0	.	.
CC(=O)c1cccc(N=C2C(=O)Nc3ccccc32)c1	21	-9	59*	-1	.	.	MOR-DOR inv conf=37*;HTR5A inv ctr2=4
Clc1cccc(CN2CCC3CC2c2cc(N4CCCCC4)ccc23)c1 (stereo not drawn)	28*	-1	4	-8	-13	-7
CC1=C(C)CC2C(C1)C(=O)c1ccc(Br)cc1S2(=O)=O (stereo not drawn)	-15	-10	58*	5	.	.	MOR-DOR inv conf=56*;HTR5A inv ctr2=4

Screens as filed in PubChem BioAssay.
